In all, about 68,000 sequences were measured (“fluorescence intensity (a.u.)”: median about 9,100, highest 2% from about 16,000 on). What follows is part of a selection rich in the highest values, with near analogues and random picks from the rest.
Target: OsWRKY34 (Oryza sativa, UniProt Q0JBA9 1-250)
Test: protein-binding microarray (RPBM); PBS, 2% BSA, 51.3 ng/ul salmon testes DNA, 50 uM zinc acetate, 200 nM TF, 25 C, 1 h; high values mean tight binding
Conditions: protein: recombinant; tags: N-terminal polyhistidine and DsRed monomer fusion (pET32a); label: CyDye5-dUTP incorporated in the synthesized complementary strand; 3' TTTTT single-stranded linker to array surface; dsDNA, one strand shown
In short: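 Transcription factors, each fused N-terminally to a polyhistidine tag and DsRed, were expressed in E. coli BL21-CodonPlus and purified on Ni–NTA. A custom Agilent array was made double-stranded by primer extension with Cy5-dUTP and blocked with 2% BSA. It was incubated with 200 nM protein in PBS, 2% BSA, salmon testes DNA and 50 µM zinc acetate at 25 °C for 1 h, then washed. The binding signal is per-feature fluorescence intensity (arbitrary units) read on an Axon 4000B scanner.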

Chain of OsWRKY34 (Q0JBA9 entry or part of it): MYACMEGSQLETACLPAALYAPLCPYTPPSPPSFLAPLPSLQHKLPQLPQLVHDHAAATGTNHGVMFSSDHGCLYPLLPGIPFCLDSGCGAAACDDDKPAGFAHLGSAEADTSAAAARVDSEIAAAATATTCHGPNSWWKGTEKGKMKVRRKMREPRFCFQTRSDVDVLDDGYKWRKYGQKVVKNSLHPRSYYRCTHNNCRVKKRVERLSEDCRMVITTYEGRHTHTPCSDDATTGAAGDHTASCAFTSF

Sequence	binding signal
TTACAACAAAACTAAGTAGGGGTGGGTATTTGCAACAAAACGGAGTCACCTAGTGCAG	17600 fluorescence intensity (a.u.)
CTGGATTGATTGGGAGTGTTGGGTTTCGGGCTAGATCTGGCGGAGTCACCTAGTGCAG	9850 fluorescence intensity (a.u.)
TGTGCTGTGTGGTGTACTGGTGTGTGGGCTTAATAATTGTCGGAGTCACCTAGTGCAG	14200 fluorescence intensity (a.u.)
GCTACTGGTGCCGGCCGCCGTCCTCCTGCTTCCGCCGCCGCGGAGTCACCTAGTGCAG	9560 fluorescence intensity (a.u.)
TTTAATATATAACACCGTTGACTTTTTATCAAACGTTTGACGGAGTCACCTAGTGCAG	23400 fluorescence intensity (a.u.)
CGCCACCGTCCTGCTCACCGGCGTTCCGCCGGAACGACTTCGGAGTCACCTAGTGCAG	9640 fluorescence intensity (a.u.)
TTGCGTTTTGGGTGGTGAATTTTGATTTTGATTCTTTTTTCGGAGTCACCTAGTGCAG	12700 fluorescence intensity (a.u.)
CGTCATATTTGCACCGTTTGGGTAGGGTGGGGATGGGGTGCGGAGTCACCTAGTGCAG	18700 fluorescence intensity (a.u.)
TCGTCTCCGGCCTTTTCTTGCTCTCCTCGTCTTCTTCCTCCGGAGTCACCTAGTGCAG	13200 fluorescence intensity (a.u.)
GCCGGCCTGGGAGGCCGAAGGTTGGGGATGACAGGTGGGGCGGAGTCACCTAGTGCAG	8920 fluorescence intensity (a.u.)
CGCGTAACCCACCCAATGTTTCACTCCTGCAGCACTTGACCGGAGTCACCTAGTGCAG	9370 fluorescence intensity (a.u.)
GACAATTACTTAGTCCTCACCTACCGTCGACCTCACACGTCGGAGTCACCTAGTGCAG	10200 fluorescence intensity (a.u.)
TGAGTCCTTACCTCTCTCTCTCCAATGTTCGTCTGCGGCACGGAGTCACCTAGTGCAG	8390 fluorescence intensity (a.u.)
CGGAGGGGTTGGGCTTGCGGGCGGCGTGTACCTTGTGCACCGGAGTCACCTAGTGCAG	9410 fluorescence intensity (a.u.)
ACTTTGCTGCCTATTGTAGATTTGTTATAACGTAGTTACTCGGAGTCACCTAGTGCAG	10400 fluorescence intensity (a.u.)
CTGAGTTCTGTATTGGATCAGCTTCATGTTATCGGCATCACGGAGTCACCTAGTGCAG	8450 fluorescence intensity (a.u.)
TAAGTTGTTTGACTTTTTTTCTAGTCAAACTTGTCTGAGTCGGAGTCACCTAGTGCAG	17000 fluorescence intensity (a.u.)
GGCATTTGGGTGTTATGCATGCCGGCCGGCCCGTACGTACCGGAGTCACCTAGTGCAG	11700 fluorescence intensity (a.u.)
TTATACTCCCTCCGTTTCGAAATGTTTGACGCCGTTGACTCGGAGTCACCTAGTGCAG	11400 fluorescence intensity (a.u.)
TCTCTTTCTCTCGCTTTCTTTTTGCATAGTTTTCTTCATGCGGAGTCACCTAGTGCAG	8700 fluorescence intensity (a.u.)
ATATTTGACACCGTTGACTTTTTAGCACATGTTTGACTGTCGGAGTCACCTAGTGCAG	33000 fluorescence intensity (a.u.)
TTCGTGCACGCGGTCCATGCACCAGCCACCATTCCCTTCGCGGAGTCACCTAGTGCAG	8350 fluorescence intensity (a.u.)

Sequence	binding signal
GACTTACTTTATTGTCTACAGTACTTTAAGCACAACTTTTCGGAGTCACCTAGTGCAG	8360 fluorescence intensity (a.u.)
TTCCACAGAGTCAAGTCCACAGAACGTATGCTCCATGTTCCGGAGTCACCTAGTGCAG	8160 fluorescence intensity (a.u.)
GTTGACTTTTTAGCACGTGTTTGACCGTTCGTCTTATTAACGGAGTCACCTAGTGCAG	9780 fluorescence intensity (a.u.)
GAGTTATCCTCACCACCCACCGCTCGTCGCCTCCACTCCGCGGAGTCACCTAGTGCAG	8120 fluorescence intensity (a.u.)
GAAGCTTCGGGAGTGGTGGTGGGTTGCGGCCGTGCGGCTCCGGAGTCACCTAGTGCAG	10900 fluorescence intensity (a.u.)
AACAATCACCTAGGCTAAATGTTACTTCCTCCGTTTCACACGGAGTCACCTAGTGCAG	9190 fluorescence intensity (a.u.)
CTCCTGCTTCTCTGTTCTTTCCATTCTCCTCCTTTTTTTCCGGAGTCACCTAGTGCAG	14600 fluorescence intensity (a.u.)
CTCCGTTTTTTAATAGATGACACCGTTGACTTTTTCTCACCGGAGTCACCTAGTGCAG	30600 fluorescence intensity (a.u.)
GGTTTGGTGGCGGAAAAGGTGGAGGCCTAGGTGGTGGTGGCGGAGTCACCTAGTGCAG	8660 fluorescence intensity (a.u.)
TTTTTCACGGGGATGGGTCGGGGATTGTTGACTGATAAAGCGGAGTCACCTAGTGCAG	21700 fluorescence intensity (a.u.)
ACTGTGGTTATCTTGCTATCTCTCCTACTCGCTCTGTCAACGGAGTCACCTAGTGCAG	16500 fluorescence intensity (a.u.)
GTCTGTGAATGTTTTATTTGCCTTGTCTGAACTATCTTTACGGAGTCACCTAGTGCAG	11400 fluorescence intensity (a.u.)
ACGCACCAACCGTCCCTCTTTCGCTCACACTCTTCCTTCCCGGAGTCACCTAGTGCAG	9700 fluorescence intensity (a.u.)
AGCTGGTCATATTCTATGTTGATTATCTTCATGGTATGAACGGAGTCACCTAGTGCAG	9730 fluorescence intensity (a.u.)
CCGGGACGTGTGCCGCCGCTTAAGCCCGCTCTTTATACGTCGGAGTCACCTAGTGCAG	9690 fluorescence intensity (a.u.)
GGATTTTCTTCCGATCTCGCTTCCACCTCGCCGCCTCGCCCGGAGTCACCTAGTGCAG	9120 fluorescence intensity (a.u.)
GTTCATCAATCTACTGTACTGGCCTCCTTCTCAGCTCTCACGGAGTCACCTAGTGCAG	9300 fluorescence intensity (a.u.)
CTCACTTGCATCTTTCCAATATCTTAGTCATTCATTAATACGGAGTCACCTAGTGCAG	8520 fluorescence intensity (a.u.)
CCTCTCCCTACTACTGTCGTATCGTCTCCTACCTCGCCTCCGGAGTCACCTAGTGCAG	8340 fluorescence intensity (a.u.)
CTCACCATTTCATTTTATTTTTCATTTTTCACCACAAATTCGGAGTCACCTAGTGCAG	9050 fluorescence intensity (a.u.)
ATTTTACCAGTCTTGGAGATTTTAATCTTGTATAGTTTTCCGGAGTCACCTAGTGCAG	9110 fluorescence intensity (a.u.)
CCATTCCGCCCACTAGCTTTCTCTCTCTATTTTCTTTTTCCGGAGTCACCTAGTGCAG	16800 fluorescence intensity (a.u.)

Sequence	binding signal
CTGGTTACTTTCTCATTTCTTCCTCGCTCGCGCGCTCTCTCGGAGTCACCTAGTGCAG	10800 fluorescence intensity (a.u.)
TTCGTTTGACTTTTGCCGTTTCAAATTTGAATTCTCGAAACGGAGTCACCTAGTGCAG	9080 fluorescence intensity (a.u.)
CTTTTTTCTCTGCGGGTTCTTCAATTATTCAGGGTTTCTTCGGAGTCACCTAGTGCAG	16800 fluorescence intensity (a.u.)
CATATCTAACTTTTGACCATCCGTTTTATTTAAAAAAATACGGAGTCACCTAGTGCAG	8310 fluorescence intensity (a.u.)
AAATTCAAACTAGTTTCTACATAGCCTCTTTTCTCTATTTCGGAGTCACCTAGTGCAG	10900 fluorescence intensity (a.u.)
CACTATTCCTTTCCGGATTGCTTCTGCGTTCTACTTGATGCGGAGTCACCTAGTGCAG	11000 fluorescence intensity (a.u.)
AACTATTTTCATCCCTCGAGGACATATCTCCTCGTTGTTTCGGAGTCACCTAGTGCAG	11100 fluorescence intensity (a.u.)
ACTCCCTCCGTTTCAAAATGTTTGACATCATTGACTTTTTCGGAGTCACCTAGTGCAG	11100 fluorescence intensity (a.u.)
GAGGTAGGGAGAGGTTTCGTTAGGGTTTCGGGCGGGGATGCGGAGTCACCTAGTGCAG	19900 fluorescence intensity (a.u.)
GAAGTGAATAGTAGAGGGTTTTGATGGGTTGGGAAGAGAACGGAGTCACCTAGTGCAG	11200 fluorescence intensity (a.u.)
GACTATAGAGGCTTTGTTTGTTTGGGGTGTGTTTTTGTCTCGGAGTCACCTAGTGCAG	17200 fluorescence intensity (a.u.)
AGCTATTTTACATGTTATTTTTTCATTGTTATCGTACTAACGGAGTCACCTAGTGCAG	10500 fluorescence intensity (a.u.)
GAAATACTCCAATGGGTTAACTTAGGGTCGGGAAGGGGAGCGGAGTCACCTAGTGCAG	10100 fluorescence intensity (a.u.)
ATATATATATATATATATATATATATGCAGCAACAGGGCCCGGAGTCACCTAGTGCAG	17400 fluorescence intensity (a.u.)
AGGTTCACAATCTATCCGACTTTTGATTTTCTTTCAATTCCGGAGTCACCTAGTGCAG	9110 fluorescence intensity (a.u.)
CGGCGCGCCGTGATTGTGCCTGATTGGGGTGGGGTTGGGGCGGAGTCACCTAGTGCAG	25300 fluorescence intensity (a.u.)
AAAACATGGTACAAATGCATACGCTCACACATGCACACTCCGGAGTCACCTAGTGCAG	8300 fluorescence intensity (a.u.)
AAACCAACCCCACCCAACCCACGCGAGAACCGTGGACCACCGGAGTCACCTAGTGCAG	9500 fluorescence intensity (a.u.)
CGTTTTTTTTTTCATTCCATGTTTGCATTAGCTTCATTTCCGGAGTCACCTAGTGCAG	13400 fluorescence intensity (a.u.)
TCGAGCTGGGTGGGGTTTTTATATGGGAGGAGAGGCCGCGCGGAGTCACCTAGTGCAG	16800 fluorescence intensity (a.u.)
ACCACCACCCTGATGGATCTTGGCTCTAGCTCCTGGTTTTCGGAGTCACCTAGTGCAG	8110 fluorescence intensity (a.u.)

From paper PMC7819943, “Rice protein-binding microarrays: a tool to detect cis-acting elements near promoter regions in rice”
